# Most compounds without a hit are left out; they make up all but 12% or so of the library.
# Pf growth 96h: P. falciparum growth inhibition at 96 hours; hit rate 6.9% among 320,000; P. falciparum luciferase reporter growth, 96 h; Potency, µM (highest dose often 28.7 µM), for the others: at the top dose activity change, negative = inhibition, actives largely listed as inhibitors; note: % is set by controls: 0 for no effect and ±100 for the full control effect
#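 Two-generation exposure (96 h) targets delayed-death phenotype. Reporter parasites carrying integrated firefly luciferase, in red cells at 2% hematocrit and 0.05% parasitemia final, kept at 37 C, 5% CO2; luminescence loss indicates inhibition.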
# Sm TGR block: blocks Schistosoma mansoni thioredoxin glutathione reductase; Q962Y6; purified TGR, DTNB reduction, TNB absorbance 405 nm; Potency, µM (top dose mostly 114 µM), for the others: at the top dose activity change, negative = inhibition, hits mostly inhibitors; hit rate 3% among 360,000; AID 485364; note: % is set by controls: 0 for no effect and ±100 for the full control effect; nearly all actives have a fitted effect of over 60% in size
#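 Kinetic colorimetric format: TGR-catalysed, NADPH-driven DTNB reduction monitored via TNB absorbance. Enzyme dispensed at 20 nM; compound exposure 15 min at room temperature before reaction start.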
# Pf growth 48h: P. falciparum growth inhibition at 48 hours (one generation) | P. falciparum luciferase growth in erythrocytes, 48 h | Potency, µM (titrated, usually from 28.7 µM), for the others: at the top dose activity change, negative = inhibition, most hits filed as inhibitors | hit rate 5.9% among 310,000; note: % is set by controls: 0 for no effect and ±100 for the full control effect
#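 A one-generation exposure of luciferase-tagged malaria parasites in RPMI 1640/Albumax erythrocyte culture, 37 C and 5% CO2. Inhibition is inferred from decreased luminescence after adding detection reagent.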
# SARS PLP yeast: inhibitors of SARS-CoV papain-like protease in yeast; S. cerevisiae expressing SARS-CoV PLpro, growth rescue; Potency, µM (titrated, usually from 32.9 µM), without a hit: at the top dose activity, positive = growth rescue, actives largely listed as activators; hit rate 0.19% among 330,000; AID 485353; calls by dose curve; note: 0% is about no effect; nearly all actives have a fitted effect of over 55% in size
# Starred values were filed as active, the others as inactive; ? = inconclusive; nt = no result shown; ! = a repeat was not active; [ ] = remark or other dose. Unless noted, calls come from the whole dose curve; as a rule, active = well fitted curve in the direction sought with a large enough effect; inconclusive = small, poorly fitted or top-dose-only effect, or another doubt; inactive = no such curve, though single readings can be large; an effect the other way counts as inactive or inconclusive. Potency is the fitted concentration of half-maximal effect.
SMILES,Pf growth 96h,Sm TGR block,Pf growth 48h,SARS PLP yeast
O=C(NCCc1ccc(Cl)cc1)C1CC(=O)N(CCc2ccccc2)C1 (configuration not stated),4.1µM*,4%,18%,0%
FC(F)Oc1ccccc1/C=N/n1cnc2ccccc21,76%,13%,65%,-12%
CC(=O)c1c(C(C)=O)c(C)n(C2CCCCC2)c1C,1.5µM*,-2%,-19%,20%
Fc1ccccc1Cn1c(-c2ccccc2)nc2ccccc21,nt,4%,nt,nt
Cc1ccc(-n2c3c(cc(C(=O)Nc4cccc(Cl)c4)c2=O)C(=O)CC(C)(C)C3)cc1,nt,34%,nt,nt
CC1CN(CC(O)COc2ccccc2C(C)(C)C)CC(C)O1 (configuration not stated),8.3µM*,5%,2.3µM*,0%
NNC(=O)c1cc2ccccc2cc1NS(=O)(=O)c1ccccc1,?,14%,5.9µM*,-9%
Cc1nc(N)c(C#N)c(-c2ccc3c(c2)OCO3)c1C,?,6%,-24%,-1%
COCCn1c(=O)[nH]c(=O)c2cc(C(=O)c3cc(Cl)ccc3O)cnc21,?,-1%,9.3µM*,1%
COc1cccc2c1Oc1ncccc1N(C(=O)CCC(=O)NC(C)C)C2,nt,-1%,nt,nt
O=C(COc1ccc(S(=O)(=O)N2CCOCC2)cc1Cl)NC1CC1,6%,-2%,-19%,5%
COc1ccc(CC(=O)Nc2sc3c(c2C(=O)Nc2cccc(Cl)c2)CCCCC3)cc1,nt,-1%,nt,nt
O=C(O)c1ccccc1N=Cc1c(O)n(-c2nccs2)c(=O)c2ccccc12,1%,5%,7%,0%
Cc1cccc(NC(=O)CN2C(=O)N/C(=C\c3ccc(-c4cccc(C(=O)O)c4)o3)C2=O)c1,-11%,56µM*,30%,1%
CCOc1ccc(-c2nonc2NC(=O)c2ccc(C)cc2)cc1OCC,nt,0%,nt,nt
COc1ccc(OC)c(-c2nc(C(=O)NCCCN3CCOCC3)cc3c2[nH]c2ccccc23)c1,2.9µM*,-1%,2.3µM*,?
O=C1OC[C@H]2CCCN2C(=O)[C@@H](CC(=O)N(CCO)Cc2ccccc2)C/C=C\CC[C@H]1Cc1ccc(F)cc1,nt,nt,nt,3%
COc1ccccc1CNC(=O)COC(=O)CNS(=O)(=O)c1ccc(C)cc1,?,35µM*,0%,-4%
Clc1ccc(CN2CCC(Cc3ccccc3)CC2)cc1,8.3µM*,-2%,-8%,-14%
Cc1cccc2nc(Cn3c(=O)n(-c4ccccc4)c(=O)c4c5c(sc43)CCC5)cc(=O)n12,nt,8%,nt,nt
CCOc1ccc(Cl)cc1C1CC(=O)Nc2cc(OC)c(OC)c(OC)c21 (configuration not stated),nt,1%,nt,nt
COc1ccc(C(=O)OCC(=O)N2CCN(C(=O)c3ccco3)CC2)cc1OC,nt,nt,nt,-2%
Cc1cc(C)cc(OCC(=O)OCC(=O)NC2CCCCCCC2)c1,5%,0%,21%,-2%
Cc1cccc(-n2cnc3cc(C(=O)NC4CCCCCC4)ccc32)c1,nt,-2%,nt,nt
COc1ccc(-c2nc(CN3CCC(C(=O)NCCCN4CCN(c5ccccc5F)CC4)CC3)c(C)o2)cc1OC,nt,-1%,nt,nt
SMILES,Pf growth 96h,Sm TGR block,Pf growth 48h,SARS PLP yeast
Cc1c(OC(C)C(=O)N[C@H](C(=O)O)c2ccccc2)ccc2c3c(c(=O)oc12)CCCC3 (some centres not stated),?,-31%,?,-3%
O=C(NCc1ccc(Cl)cc1)c1cc2c(s1)-c1ccccc1SC2,nt,0%,nt,nt
O=C(O)c1cc2nc3c(c(C(F)(F)F)n2n1)CCCC3,1%,7%,12%,1%
Cc1ccc(/C=C/C(=O)O)cc1S(=O)(=O)N(C)CCO,-18%,22µM*,4%,11%
O=c1[nH]c2cc3c(cc2cc1CN(Cc1nnnn1CC1CCCO1)C1CCCC1)OCO3 (configuration not stated),10µM*,25µM*,32%,12%
Cc1ccc(C(=O)Nc2ccc(N3CCN(C(=O)c4ccco4)CC3)cc2)c(Cl)c1,9%,-1%,13µM*,-3%
COc1ccc(C2C(C#N)=C3NC(=O)c4c(sc5c4CCCCC5)N3C3=C2C(=O)CC(C)(C)C3)cc1 (configuration not stated),?,-7%,?,1%
CC1=C(c2ccc(Cl)cc2)[N+](=O)C(C)(C)N1[O-],24%,20µM*,14%,0%
Cc1cc(CN(C)C(=O)CC2C(=O)NCCN2Cc2ccc(F)c(F)c2)on1 (configuration not stated),24%,-29%,5%,1%
Cc1ccc(NC(=O)C(C)Oc2ccccc2)cc1S(=O)(=O)N1CCCCCC1 (configuration not stated),?,-6%,6.6µM*,6%
CCN1CCOC(=O)C1CC(=O)Nc1cccc(OC)c1 (configuration not stated),nt,18µM*,nt,nt
CCOC(=O)c1c(NC(=O)CSc2ncccn2)sc2c1CCN(Cc1ccccc1)C2,7.4µM*,-14%,?,10%
Cc1cccn2c(=O)c3cc(C(=O)NCC4CCCO4)c(=N)n(CC4CCCO4)c3nc12 (configuration not stated),-6%,8%,-21%,1%
CCN(CC(=O)Nc1ccc(NC(C)=O)cc1)C(=O)/C=C/c1ccc([N+](=O)[O-])cc1,17%,4%,?,-1%
O=C(Nc1ccc(CN2CCCCC2)cc1)c1cc(Br)ccc1Cl,?,4%,12µM*,0%
CC(C)(C)N1CC23CCC(C[C@@H]2C1=O)O3 (some centres not stated),117%,2%,22%,-25%
Nc1ccc(Sc2ccc([N+](=O)[O-])cc2)cc1,12µM*,5%,-13%,-3%
CCOc1ccccc1N1CCN(C2=C(NS(=O)(=O)c3cccs3)C(=O)c3ccccc3C2=O)CC1,nt,45%,10µM*,0%
Cc1ccccc1OCc1nc2ccccc2c(=O)n1/N=C/c1cn[nH]c1-c1ccccc1,?,1%,?,26%
O=C1CCC(C(=O)N2CCCC(Nc3ccc(F)cc3)C2)=NN1 (configuration not stated),7%,2%,17%,-1%
CCOc1ccc(C(=O)Nc2ncn[nH]2)cc1,2.1µM*,6%,19%,5%
CCCOc1cccc(C(=O)N/N=C/c2ccoc2)c1,-28%,-18%,18%,-10%
O=c1c2ccccc2nc(/C=C/c2ccccc2)n1CCc1ccccc1,4.7µM*,3%,?,-5%
O=C(Nc1ccc(NC(=O)c2ccc(Cl)c(S(=O)(=O)N3CCOCC3)c2)cc1)c1ccccc1,-1%,-15%,5%,12%
COc1ccc(-c2csc(NC(=O)CSC(C)C(=O)Nc3cc(C)on3)n2)cc1OC (configuration not stated),?,2%,?,1%
SMILES,Pf growth 96h,Sm TGR block,Pf growth 48h,SARS PLP yeast
Cc1nc(SCC(=O)OCc2ccccc2)c2c(=O)n(C)c(=O)n(C)c2n1,?,-10%,7.4µM*,?
CC[C@@]12C(=O)N(c3cccc(Br)c3)C(=O)N1[C@H](c1ccc(Cl)cc1)[C@@H]1C(=O)N(C3CCCCC3)C(=O)[C@@H]12,8.3µM*,-4%,?,12%
COc1ccc2c(c1)OC[C@H]1[C@H]2N2C(=O)CN(Cc3ccc(Cl)cc3)C(=O)[C@@]2(C)[C@H]1c1ccccc1,?,-27%,2.9µM*,-4%
CCC(=O)N1CCN(c2ccc(NC(=S)NC(=O)c3cccc([N+](=O)[O-])c3)cc2)CC1,7.4µM*,10µM*,2%,-4%
C=C(C)c1cccc(C(C)(C)NC(=O)Nc2ncccn2)c1,8.3µM*,-17%,?,-2%
CCCCn1cc(S(=O)(=O)c2ccc(C)cc2)c(=O)c2cc(F)c(N3CCCCC3)cc21,nt,-5%,nt,nt
COc1ccc2[nH]c3c(c2c1)CCNC3c1ccc([N+](=O)[O-])o1 (configuration not stated),7%,0.89µM*,13µM*,-2%

# Source: PubChem BioAssay
